system: DYRK2; conditions: concentration: 1 μM, replicates: in singlicate; n = 1
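Also: KINOMEscan kinase panel screen.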

Row | SMILES | %Inh [%]
1 | COc1cc2ncnc(Nc3cccc(Br)c3)c2cc1OC.Cl [GI230329] | 21
2 | CS(=O)(=O)CCNCc1nc(-c2ccc3ncnc(Nc4ccc(OCc5ccccc5)c(Cl)c4)c3c2)cs1.Cl [GW582764] | 0
3 | COc1ccc2cc(-c3nc(-c4ccccc4C(C)C)[nH]c3-c3ccncc3)ccc2c1 [SB-660566] | 7
4 | COc1ccc(Nc2nccc(N3CCC(NC(=O)C(C)c4ccc(Cl)cc4)CC3)n2)cc1 (stereo not shown) [GSK1379812] | 19
5 | Cc1ccccc1-c1cc(-c2c[nH]nc2-c2ccccn2)ccn1 [GW680061] | 0
6 | CC[C@@H]1CO[C@H](C(=O)Nc2ccccc2)CN1c1cc(-c2ccc3c(N)n[nH]c3c2)nc(NC)n1 [GSK2376236] | 12
7 | O=C1NC(=O)C(c2ccc(Cl)cc2)=C1Nc1cccc(Cl)c1 [SB-317651] | 1
8 | Cc1c(Cn2c3ccccc3n3c(=O)cc(N4CCOCC4)nc23)cccc1C(F)(F)F [GSK2306394] | 14
9 | Cc1ccc(NC(=O)Nc2ccccc2F)cc1-c1ccc(C(=O)Nc2ccncc2)cc1 [GSK1398477] | 17
10 | O=c1cc(N2CCOCC2)nc2n(Cc3cccc(Cl)c3Cl)c3ccccc3n12 [GSK2299009] | 16
11 | CC(=O)c1c(C)c2cnc(Nc3ccn(C)n3)nc2n(C2CCCC2)c1=O | 0
12 | COc1cccc(CNC(=O)NC2CCN(c3ccnc(Nc4ccc(F)cc4)n3)C2)c1 (stereo not shown) [GSK1379723] | 4
13 | CC(=O)c1c(C)c2cnc(Nc3ccc(N4CCNCC4)cn3)nc2n(C2CCCC2)c1=O | 0
14 | COc1cccc(C2=C(Nc3cc(Cl)c(O)c(Cl)c3)C(=O)NC2=O)c1 [SB-390767] | 2
15 | Cc1ccccc1Cn1ccn2c(=O)cc(N3CCOCC3)nc12 [GSK2269905] | 0
16 | Fc1ccc(-c2nn3cccc(F)c3c2-c2ccncc2)cc1 [GW475620] | 0
17 | Cc1nccc(-c2c(-c3ccc(F)cc3)ncn2CCCN2CCOCC2)n1.Cl [SB-282975] | 0
18 | Cc1cccc2c(-c3ccncn3)c(-c3ccc(F)cc3)nn12 [GW515532] | 13
19 | COc1ccc(Nc2nccc(NCCNC(=O)Nc3cc(C)ccc3C)n2)cc1 [GSK1379899] | 2

Row | SMILES | %Inh [%]
20 | Nc1nccc(-c2c(-c3ccc(F)cc3)ncn2C2CCN(Cc3ccccc3)CC2)n1 [SB-219980] | 14
21 | CS(=O)(=O)Cc1ccc(Nc2nccc(-c3c(-c4cccc(NC(=O)C5CCCCC5)c4)nn4ncccc34)n2)cc1 [GSK350559] | 5
22 | Cc1ccc(NC(=O)Nc2ccc(Cl)c(C(F)(F)F)c2)cc1-c1ccc(C(=O)Nc2ccncc2)cc1 [GSK1398470] | 29
23 | O=c1cc(N2CCOCC2)nc2n(Cc3ccccc3F)ccn12 [GSK2297428] | 9
24 | O=C(Nc1n[nH]c2nc(-c3ccco3)c(Br)cc12)C1CCN(Cc2ccccc2)C1.O=C(O)[C@H](O)[C@@H](O)C(=O)O (stereo not shown) [SB-742034] | 32
25 | CCn1c(-c2c(N)noc2C)nc2cnccc21 [SB-737856] | 4
26 | Cn1cnc2c(N)ncnc21 [SKF-97623] | 0
27 | O=C(Nc1n[nH]c2cc(-c3ccsc3)ccc12)C1CC1 [SB-732932] | 28
28 | CN1c2ccc(-c3ccc(C(N)=O)cc3)cc2-c2[nH]ncc2S1(=O)=O | 0
29 | Cl.Cl.Cl.N#Cc1ccc(CCNc2nccc(-c3cccc(CN4CCNCC4)c3)n2)cc1 [GSK2137462] | 24
30 | Cn1cncc1C(=O)NC1CCN(c2ccnc(Nc3ccc(F)cc3)n2)C1 (stereo not shown) [GSK1379717] | 0
31 | CS(=O)(=O)CCNCc1nc(-c2ccc3ncnc(Nc4ccc5c(cnn5Cc5ccccc5)c4)c3c2)cs1.Cl.Cl [GW569716] | 0
32 | Cc1cnc(N)c(/C=C/c2cncc(C(=O)NCCc3ccc(Cl)cc3Cl)c2)c1.Cl [GSK190937] | 4
33 | CNCc1ccc2nc(NC(=O)c3ccc(C(C)(C)C)cc3)cn2c1 | 6
34 | CNc1cc(-c2ccc3c(N)n[nH]c3c2)nc(N)n1 [GSK2224810] | 90
35 | CNc1nc(-c2ccc3c(N)n[nH]c3c2)cc(N2C[C@@H](C(=O)Nc3ccccc3)CC[C@H]2C)n1 [GSK2298859] | 10
36 | COc1ccc(Nc2nccc(N3CCC(NC(=O)c4cc5ccccc5s4)C3)n2)cc1 (stereo not shown) [GSK1379738] | 0
37 | COc1ccc(CSc2nnc(-c3ccc4nccn4c3)o2)cc1C(F)(F)F | 0

Reference: PMC5540273 (PLoS ONE, 2017)
